# Data from PubChem BioAssay (NCATS).
# Results filed as inconclusive are left out. Calls of active or inactive are those of the source. Calls follow the shape of the dose curve; as a rule, active = well fitted cell-killing curve with a large enough effect; inconclusive = small, poorly fitted or top-dose-only effect; inactive = no such curve, though single readings can be large or run the other way.
# Assay: qHTS of pediatric cancer cell lines to identify multiple opportunities for drug repurposing: Primary screen for NB1643 cells (AID 1347099); also: nearly all actives have a fitted effect of over 50% in size
# Details: NB1643 neuroblastoma viability, CellTiter-Glo luminescence, 48 h; series mostly up to 46 µM; activity change, negative = cytotoxic: at the top concentration
# Source text: Drug repurposing or repositioning has been offered as a strategy for drug development in oncology programs. This approach has special potential for childhood cancers and other rare or orphan diseases, where the expected return on new drug development has been a disincentive to pharmaceuticals. […] In this project we exploit the poly-pharmacology of drugs to discover new indications via phenotypic screening of a panel of 19 well-characterized cell lines derived from solid tumors seen in children and adolescents. The goal is to identify approved drugs with previously unrecognized anticancer properties that has the potential to reveal new mechanisms and biological processes involved in carcinogenesis or drug resistance. We employed a titration-based paradigm (quantitative high-throughput screening or qHTS), where all compounds were tested at multiple concentrations for their effect on cell viability. Concentration-response curves (CRCs) were derived directly from the primary screen, and both potency and efficacy values were used to identify compounds with robust bioactivity profiles. We screened the NIH Chemical Genomics Center (NCGC) Pharmaceutical Collection (NPC) and Mechanism Interrogation Plate (MIPE) small molecule collections of approved and investigational compounds against these cell lines; and measured metabolically active cells after 48 hours of compound treatment as a proxy for cell viability. […] Assay Submitter: Nathalia J. Martinez, National Center for Advancing Translational Sciences, National Institutes of Health, Rockville, MD, USA; email: natalia.martinez@nih.gov Shen, M et al. Quantitative high-throughput phenotypic screening of pediatric cancer cell lines identifies multiple opportunities for drug repurposing. Oncotarget 2017 Dec 19;9(4):4758-4772. PMID 29435139.
# The cells were obtained from University of North Carolina (UNC), Pediatric Preclinical Testing Program (PPT), and Coriell Institute (CI). qHTS cell viability assay: Cells were assayed in growth media at a density of 500-1,000 cells/well. Five microliters of cells were dispensed into 1,536-well, white, solid-bottom, TC-treated plates (Greiner Bio One) using a multidrop dispenser and incubated at 37 degrees C, 5% CO2, under a humidified atmosphere for 5 hours. Twenty-three nanoliters of compounds and controls (neutral control DMSO or positive control bortezomib at final concentration of 2.3 µM) were subsequently transferred by Kalypsys pintool. For primary screens, the MIPE collection was tested at 11-point dilutions (final concentrations range from 0.78 nM to 46 µM) and the NPC collection at 8-point dilutions (final concentrations range from 0.59 nM to 46 µM). Compounds tested in follow-up screens were assayed at 11-point dilutions. Cells were incubated for 48 hours, followed by addition of 3 µL of CellTiter-Glo (Promega). After a 15 min incubation at room temperature, samples were analyzed for luminescence intensity using a ViewLux High-throughput CCD imager equipped with clear filters.
# Potency is read from the fitted curve at half-maximal effect.
SMILES,Potency,"activity change, negative = cytotoxic"
CC1(C)O[C@H]2CC(=O)OC[C@]23[C@H]2CC[C@@]4(C)[C@H](c5ccoc5)OC(=O)[C@H]5O[C@]54[C@]2(C)C(=O)C[C@@H]13,inactive,–
CN1CCN(C2=Nc3cc(Cl)ccc3Nc3ccccc32)CC1,inactive,–
OCCN(CCO)c1nc(N2CCCCC2)c2nc(N(CCO)CCO)nc(N3CCCCC3)c2n1,–,-48.3% (inactive)
CN1C2CCC1CC(OC(=O)C(CO)c1ccccc1)C2 (stereo not given),–,9.93% (inactive)
NC12CC3CC(CC(C3)C1)C2,–,2.96% (inactive)
NCCS(=O)(=O)O,–,3.19% (inactive)
Cc1cnc(C(=O)NCCc2ccc(S(=O)(=O)NC(=O)NC3CCCCC3)cc2)cn1,–,-12.4% (inactive)
NC(CO)C(=O)NNCc1ccc(O)c(O)c1O (stereo not given),–,-3.7% (inactive)
CC(C)(C)C(=O)Oc1ccc(S(=O)(=O)Nc2ccccc2C(=O)NCC(=O)O)cc1,–,8.14% (inactive)
COc1cc2c(c(OC)c1OC)-c1ccc(OC)c(=O)cc1[C@@H](NC(C)=O)CC2,8.4 nM (active),–
Cc1ccc(-c2cc(C(F)(F)F)nn2-c2ccc(S(N)(=O)=O)cc2)cc1,–,-7.48% (inactive)
O=C(C1CCCCC1)N1CC(=O)N2CCc3ccccc3C2C1 (stereo not given),inactive,–
COc1ccc(CCN(C)CCCC(C#N)(c2ccc(OC)c(OC)c2)C(C)C)cc1OC (stereo not given),–,13.5% (inactive)
CN(CCOc1ccc(NS(C)(=O)=O)cc1)CCc1ccc(NS(C)(=O)=O)cc1,inactive,–
COc1ccc2[nH]cc(CCNC(C)=O)c2c1,inactive,–
CCC1(C)CC(=O)NC1=O (stereo not given),inactive,–
CCCNCC(O)COc1ccccc1C(=O)CCc1ccccc1 (stereo not given),inactive,–
NC(=O)OCC(COC(N)=O)c1ccccc1,inactive,–
Clc1ccc(C(c2ccccc2Cl)C(Cl)Cl)cc1 (stereo not given),–,-15.6% (inactive)
O=c1[nH]cc(F)c(=O)[nH]1,5260 nM (active),–

SMILES,Potency,"activity change, negative = cytotoxic"
COc1cc2nc(N(C)CCCNC(=O)C3CCCO3)nc(N)c2cc1OC (stereo not given),inactive,–
CCOC(=O)c1ncn2c1CN(C)C(=O)c1cc(F)ccc1-2,–,9.22% (inactive)
O=C1Cc2cc(CCN3CCN(c4nsc5ccccc45)CC3)c(Cl)cc2N1,–,-5.4% (inactive)
C[C@](N)(Cc1ccc(O)c(O)c1)C(=O)O,inactive,–
CCOC(=O)Nc1ccc(NCc2ccc(F)cc2)nc1N,–,-10.5% (inactive)
O=C1N(c2ccccc2)c2ccccc2C1(Cc1ccncc1)Cc1ccncc1,inactive,–
Clc1ccc2c(c1)C(N1CCNCC1)=Nc1ccccc1O2,inactive,–
O=C(CCCN1CCC(O)(c2ccc(Cl)cc2)CC1)c1ccc(F)cc1,inactive,–
CN(C)CCC=C1c2ccccc2C=Cc2ccccc21,inactive,–
Cn1c(=O)c2[nH]cnc2n(C)c1=O,–,-15% (inactive)
CCc1cccc2c3c([nH]c12)C(CC)(CC(=O)O)OCC3 (stereo not given),–,-9.76% (inactive)
CCN1CCCC1CNC(=O)c1cc(S(=O)(=O)CC)c(N)cc1OC (stereo not given),–,0% (inactive)
NS(=O)(=O)c1cc2c(cc1Cl)NCNS2(=O)=O,–,11.5% (inactive)
CN(C)c1nc(N(C)C)nc(N(C)C)n1,–,0% (inactive)
CC[N+](CC)(CC)CCOc1cccc(OCC[N+](CC)(CC)CC)c1OCC[N+](CC)(CC)CC,inactive,–
Cn1c(=O)c2c(ncn2C)n(C)c1=O,inactive,–
COc1ccc(C2CNC(=O)C2)cc1OC1CCCC1 (stereo not given),–,-4.39% (inactive)
CC1(CN2CCC(n3c(=O)[nH]c4ccccc43)CC2)OCc2ccccc2-n2cccc21 (stereo not given),–,0% (inactive)
COc1nc(C)nc(Cl)c1NC1=NCCN1,inactive,–
CC#C[C@]1(O)CC[C@H]2[C@@H]3CCC4=CC(=O)CCC4=C3[C@@H](c3ccc(N(C)C)cc3)C[C@@]21C,–,-1.02% (inactive)
